Several values for one entry are separate records, joined by “and”; a condition that tells them apart may be missing. Identical values can stand only once. The campaign covered roughly 5,500 compounds. About 2,000 (36%) were called active. Roughly 18% stayed inconclusive and do not appear here. Cut-off read from the data, not from the text of the source: active = normalized growth mostly below about 0.91 (no sharp cut-off); inconclusive = no clear call, values can overlap the other calls; inactive = mostly above about 0.92. The list shows a part of the results.
Experiment: chemical genetic growth profiling, strain panel (AID 1159580);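 note: tested at 20 µM; growth read once vehicle control cultures reached saturation at 30 °C; 1 = growth at the plate median or of vehicle wells; lower values mean less growth of the strain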
Details: S. cerevisiae deletion strains, growth OD

Measured: normalized growth

NNCCc1ccccc1
inactive: locus YAL013W, strain DEP1, hits give low values 1 | locus YAL021C, strain ccr4, hits give low values 1.01 | locus YAL026C, strain drs2, hits give low values 1.02 | locus YAL030W, strain snc1, hits give low values 1.01 | locus YAL040C, strain CLN3, hits give low values 1.04 | locus YBL061C, strain skt5, hits give low values 1.01 | locus YBR009C, strain hhf1, hits give low values 1.01 | locus YBR021W, strain FUR4, hits give low values 0.997 | locus YBR023C, strain chs3, hits give low values 1.01 | locus YBR171W, strain sec66, hits give low values 1.02 | locus YBR229C, strain ROT2, hits give low values 0.954 | locus YBR231C, strain swc5, hits give low values 1.01 | locus YBR279W, strain paf1, hits give low values 1.01 | locus YCL011C, strain gbp2, hits give low values 1.01 | locus YCL016C, strain dcc1, hits give low values 1.01 | locus YCL029C, strain bik1, hits give low values 0.968 | locus YCL061C, strain MRC1 (second series), hits give low values 1.01 | locus YCL061C, strain MRC1, hits give low values 1.01 | locus YCL069W, strain vba3, hits give low values 1 | locus YCR088W, strain abp1, hits give low values 1.01 | locus YDL005C, strain med2, hits give low values 1.01 | locus YDL035C, strain GPR1, hits give low values 0.973 | locus YDL040C, strain nat1, hits give low values 1 | locus YDL074C, strain BRE1, hits give low values 0.946 | locus YDL101C, strain DUN1, hits give low values 0.975 | locus YDL134C, strain PPH21, hits give low values 0.994 | locus YDL185W, strain tfp1, hits give low values 0.98 | locus YDL192W, strain arf1, hits give low values 0.986 | locus YDR001C, strain nth1, hits give low values 1 | locus YDR069C, strain doa4, hits give low values 1 | locus YDR101C, strain arx1, hits give low values 0.985 | locus YDR137W, strain rgp1, hits give low values 1.02 | locus YDR150W, strain NUM1, hits give low values 0.996 | locus YDR159W, strain sac3, hits give low values 1.01 | locus YDR162C, strain NBP2, hits give low values 0.991 | locus YDR195W, strain ref2 0.997 | locus YDR297W, strain sur2, hits give low values 1 | locus YDR318W, strain mcm21, hits give low values 0.991 | locus YDR334W, strain swr1, hits give low values 0.999 | locus YDR335W, strain msn5, hits give low values 1.01 | locus YDR363W, strain ESC2, hits give low values 1.06 | locus YDR388W, hits give low values 0.991 | locus YDR392W, strain spt3, hits give low values 0.93 | locus YDR502C, strain sam2, hits give low values 0.994 | locus YEL003W, strain gim4, hits give low values 0.997 | locus YEL037C, strain rad23, hits give low values 1.01 | locus YEL061C, strain CIN8 (second series), hits give low values 1.01 | locus YEL061C, strain CIN8, hits give low values 0.98 | locus YER002W, strain NOP16, hits give low values 0.998 | locus YER015W, strain faa2, hits give low values 0.994 | locus YER016W, strain bim1, hits give low values 1.01 | locus YER110C, hits give low values 0.952 | locus YER111C, strain swi4, hits give low values 1.01 | locus YER155C, strain BEM2 (second series), hits give low values 1 | locus YER155C, strain BEM2, hits give low values 1 | locus YER167W, strain BCK2, hits give low values 0.99 | locus YFR010W, strain ubp6, hits give low values 0.989 | locus YGL078C, strain dbp3, hits give low values 0.995 | locus YGL086W, strain mad1, hits give low values 0.976 | locus YGL167C, strain pmr1, hits give low values 1.01 | locus YGL173C, strain kem1, hits give low values 1.01 | locus YGL227W, strain vid30, hits give low values 1.02 | locus YGL240W, strain doc1, hits give low values 1 | locus YGL248W, strain PDE1, hits give low values 0.979 | locus YGL253W, strain hxk2, hits give low values 1.01 | locus YGR078C, strain PAC10, hits give low values 1.01 | locus YGR135W, strain pre9, hits give low values 0.982 | locus YGR229C, strain SMI1, hits give low values 0.985 | locus YGR252W, strain gcn5, hits give low values 0.898 | locus YHR013C, strain ard1, hits give low values 1.02 | locus YHR027C, strain rpn1, hits give low values 1 | locus YHR030C, strain SLT2, hits give low values 0.996 and 0.983 | locus YHR079C, strain IRE1 (second series), hits give low values 0.991 | locus YHR079C, strain IRE1, hits give low values 0.965 | locus YHR094C, strain hxt1, hits give low values 0.99 | locus YHR129C, strain ARP1, hits give low values 0.981 | locus YHR142W, strain chs7, hits give low values 1.02 | locus YHR200W, strain rpn10, hits give low values 0.989 | locus YIL066C, strain RNR3, hits give low values 0.978 | locus YIL073C, strain SPO22, hits give low values 0.992 | locus YIL125W, strain kgd1, hits give low values 0.996 | locus YIR030C, strain dcg1, hits give low values 0.981 | locus YJL092W, strain hpr5, hits give low values 1 | locus YJL095W, strain BCK1 (second series), hits give low values 1.01 | locus YJL095W, strain BCK1, hits give low values 0.987 and 0.984 | locus YJL115W, strain asf1, hits give low values 1.01 | locus YJL129C, strain trk1, hits give low values 1.01 | locus YJL134W, strain LCB3, hits give low values 0.993 | locus YJL154C, strain vps35, hits give low values 1.01 | locus YJL164C, strain tpk1, hits give low values 1 | locus YJL166W, strain qcr8, hits give low values 1.01 | locus YJL168C, strain set2, hits give low values 0.985 | locus YJL187C, strain SWE1 (second series), hits give low values 0.976 | locus YJL187C, strain SWE1, hits give low values 1.01 | locus YJR043C, strain POL32, hits give low values 0.988
